Source: PubChem BioAssay (National Center for Advancing Translational Sciences (NCATS))
Marburg entry inh – inhibitors of Marburg virus binding or cell entry. Marburg virus pseudotyped entry inhibition, cell reporter. Potency, µM (doses to about 37.8 µM), most hits filed as inhibitors. 300,000 compounds, 1.8% hits; calls by dose curve; tested in HEK293 cells
HCV inh – blocks hepatitis C virus; Huh7.5.1 HCVcc-Cre infection, luciferase reporter, 44 h; 340,000 compounds, 3.4% hits; Potency, µM (titrated, usually from 41.8 µM), usual class: inhibitors
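After 44 h co-culture of compound, cells and HCVcc-Cre (~0.5 moi), substrate is added for 15 min at room temperature and luciferase measured over 15 sec. Cells were seeded at 1,000/well and pre-cultured 4 h.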
FMDV antiviral – blocks foot and mouth disease virus | FMDV antiviral cell-based qHTS | Potency, µM (doses to about 57.9 µM), hits mostly inhibitors | 410,000 compounds, 1.2% hits | AID 1159524; calls by dose curve; tested in HEK293T cells; note: read-out not given here; nearly all actives have a fitted effect of over 45% in size
LASV entry inh – blocks Lassa virus binding to or entry into cells | Lassa virus pseudotype entry inhibition, cell reporter | AID 540256 | 300,000 compounds, 1.2% hits | Potency, µM (series often up to 37.9 µM), actives largely listed as inhibitors; calls by dose curve; tested in HEK293 cells; note: nearly all actives have a fitted effect of over 50% in size
RE007 growth inh – less growth of the S. pombe RE007 Vpr strain. Potency, µM (titrated, usually from 92.2 µM), usual class: inhibitors. S. pombe RE007 Vpr strain, BacTiter-Glo ATP luminescence, 24 h. AID 651644. 360,000 compounds, 0.21% hits; active = well fitted falling curve with a large enough effect; inconclusive = small, poorly fitted or top-dose-only effect; inactive = no such curve, though single readings can be large or run the other way; note: nearly all actives have a fitted effect of over 50% in size
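Fission yeast strain RE007, carrying one chromosomally integrated HIV-1 vpr copy, was seeded at OD 0.01 in PMG+AL medium with 23 nL pinned compound. After 24 h at 30 °C and 99% humidity, viability was read by BacTiter-Glo luminescence.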
Sm TGR block – blocks Schistosoma mansoni thioredoxin glutathione reductase; Q962Y6; purified TGR, DTNB reduction, TNB absorbance 405 nm; Potency, µM (top dose mostly 114 µM), hits mostly inhibitors; 360,000 compounds, 3% hits; note: nearly all actives have a fitted effect of over 60% in size
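First, TGR (20 nM dispensed) and NADPH were mixed with compound. Second, a 15 min room-temperature incubation followed. Third, further NADPH and then DTNB were added to start the reaction. Finally, TNB absorbance was monitored kinetically.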
Of the large screens only hits and unclear results are named; the others gave an inactive call. Sampled rows, rich in hits. Any-hit rate of the full collection: about 7.2%. Unless noted, calls come from the whole dose curve; as a rule, active = well fitted curve in the direction sought with a large enough effect; inconclusive = small, poorly fitted or top-dose-only effect, or another doubt; inactive = no such curve, though single readings can be large; an effect the other way counts as inactive or inconclusive.

CCOc1ccc(NC(=O)CSc2nc3ccsc3c(=O)n2C(C)CC)cc1 (configuration not stated)	none (no result: Marburg entry inh, HCV inh, RE007 growth inh)
O=C(N/N=C/CCc1ccccc1)c1ccc(CN2c3cccc4cccc(c34)S2(=O)=O)cc1	FMDV antiviral 40µM
Oc1ccccc1Oc1c(F)c(F)nc(N2CCCC2)c1F	Marburg entry inh inconclusive, LASV entry inh 4.6µM, RE007 growth inh inconclusive
COc1ccc(Cn2c(C)ccc2C)cc1	Sm TGR block 32µM
Cc1cc2oc(=O)c(CC(=O)NCCc3ccccc3)c(C)c2c2occ(C(C)(C)C)c12	none (no result: HCV inh, RE007 growth inh)
N/C(=N\OC(=O)c1ccc2ccccc2c1)c1ccccn1	Marburg entry inh inconclusive, LASV entry inh inconclusive
O=C(/C=C/c1ccccc1[N+](=O)[O-])Nc1cccc(S(=O)(=O)NC2=NCCCCC2)c1	HCV inh 3.2µM (no result: Marburg entry inh, LASV entry inh, Sm TGR block)
O=C(O)c1cc(-c2ccc(N3CCOCC3)cc2)nn1-c1ccc(F)cc1	none
Cn1c(-c2ccc(F)cc2)cnc1NCc1cc2c(cc1[N+](=O)[O-])OCO2	Marburg entry inh inconclusive, HCV inh 13µM
CCCc1ccc(C(=O)O/N=C(\N)c2ccccn2)cc1	Marburg entry inh 11µM, FMDV antiviral 14µM, LASV entry inh 1.4µM, RE007 growth inh inconclusive
Cc1cc(C)c2nc(N(Cc3cccnc3)C(=O)c3ccc(S(=O)(=O)N(C)C)cc3)sc2c1	none (no result: Marburg entry inh, HCV inh, RE007 growth inh)
N#C/C(=C\c1cccc(O)c1)C(=O)O	none (no result: Marburg entry inh, HCV inh, LASV entry inh, RE007 growth inh, Sm TGR block)
O=C(c1cccs1)c1ccc(-c2cccs2)s1	Marburg entry inh 11µM, HCV inh inconclusive, LASV entry inh inconclusive
Cc1ccc(-n2nc(-c3ccco3)cc2C(=O)O)cc1	Sm TGR block 25µM (no result: Marburg entry inh, LASV entry inh)
CCOc1ccc(C2=C(C(C)=O)Sc3nnc(C)n3N2C(C)=O)cc1	LASV entry inh inconclusive (no result: Marburg entry inh, HCV inh, RE007 growth inh)
CCn1c(C)cc(/C=C2\NC(=O)N(CC(=O)Nc3cccc(C)c3)C2=O)c1C	LASV entry inh inconclusive
O=C(CSc1ccc2nnc(-c3ccccc3)n2n1)NCc1ccco1	Sm TGR block 45µM
Cc1ccc2cc(CNC(C)CO)c(N3CCC(O)CC3)nc2c1 (configuration not stated)	none (no result: Marburg entry inh, HCV inh, LASV entry inh, RE007 growth inh, Sm TGR block)
CC(C)NC(=O)c1nn2c(C(F)(F)F)cc(-c3ccco3)nc2c1Cl	Sm TGR block inconclusive
O=S1(=O)c2c(F)cccc2O[C@@H](COCc2ccccc2)CN1CCc1ccc(F)cc1	HCV inh 10µM, LASV entry inh inconclusive (no result: Marburg entry inh, Sm TGR block)
CCOC(=O)Nc1ccc2nc(Sc3ccc(Cl)cc3)sc2c1	HCV inh 14µM (no result: Marburg entry inh, LASV entry inh)
O=C(c1cc(-c2ccco2)nn1-c1cccc(Cl)c1)N1CCCCC1	Sm TGR block 7.1µM
O=C(Nc1cccc(F)c1)N1CC2(CCN(C(=O)c3ccco3)CC2)C1	none (no result: Marburg entry inh, HCV inh, LASV entry inh, RE007 growth inh, Sm TGR block)
CC(=O)C1=C(C)N(Cc2ccccc2)C(=O)NC1c1ccco1 (configuration not stated)	LASV entry inh inconclusive (no result: HCV inh, FMDV antiviral, RE007 growth inh, Sm TGR block)
CCc1ccccc1NC(=O)CSc1nc2ccccc2nc1Cc1cccc(OC)c1	none (no result: Marburg entry inh, HCV inh, RE007 growth inh)
c1ccc(C2CCC(N3CCN(c4ccccc4)CC3)CC2)cc1 (configuration not stated)	Marburg entry inh inconclusive, HCV inh inconclusive, LASV entry inh 2.8µM
COc1cc(OC)cc(C(=O)OCC(=O)Nc2cccc(S(=O)(=O)NC3=NCCCCC3)c2)c1	Marburg entry inh inconclusive, HCV inh inconclusive, FMDV antiviral 22µM (no result: Sm TGR block)
Cc1ccccc1-n1nc2c(c1NC(=O)c1ccc(Br)o1)CSC2	Marburg entry inh inconclusive, Sm TGR block 32µM
Cc1nn(C)cc1/C=N/NC(=S)Nc1ccccc1	Marburg entry inh 7.3µM, HCV inh inconclusive
CC1=C(c2ccc(C)c(C)c2)S(=O)(=O)N(Cc2ccc(C(=O)NC(C)c3ccccc3)cc2)C1=O (configuration not stated)	none (no result: Marburg entry inh, HCV inh, RE007 growth inh)
Cc1cccc(NC(=S)N/N=C/c2c[nH]c3ccccc23)c1	Marburg entry inh inconclusive, HCV inh 10µM, LASV entry inh inconclusive
CN1CCN(/N=C/c2nc(-c3ccc(Cl)cc3)n3ccccc23)CC1	Marburg entry inh inconclusive, Sm TGR block inconclusive
CCC(=O)Nc1ccc(C=C(C(C)=O)C(C)=O)cc1	FMDV antiviral 20µM, Sm TGR block inconclusive (no result: Marburg entry inh, LASV entry inh)
Cc1c(C(O)CN2CCN(Cc3ccc4c(c3)OCO4)CC2)c2ccccc2n1C (configuration not stated)	Marburg entry inh inconclusive, HCV inh 18µM, LASV entry inh inconclusive, Sm TGR block 28µM
Cc1oc2ccc(O)c(CN3CCN(Cc4ccccc4)CC3)c2c1C(=O)Nc1ccccc1	Marburg entry inh inconclusive, LASV entry inh inconclusive (no result: HCV inh, RE007 growth inh)
CCc1cc2c(cc3c(=O)n(CCCC(=O)NCc4cccc(Br)c4)ncn32)s1	none (no result: HCV inh, LASV entry inh, RE007 growth inh)
NCc1oc(-c2ccccc2)cc1C(=O)O	Sm TGR block 45µM
COc1ccc(C(=O)c2ncc(C(F)(F)F)cc2Cl)cc1	none
O=[N+]([O-])c1ccc2c(c1)/C(=N\O)c1ccccc1-2	Marburg entry inh inconclusive, HCV inh inconclusive
Cc1cccc(Cn2c(=O)n(CCCCC(=O)NCc3ccc4c(c3)OCO4)c(=O)c3ccccc32)c1	Marburg entry inh inconclusive (no result: HCV inh, RE007 growth inh)
CCOC(=O)CSc1nc2ccc(NC(=O)c3ccc(Cl)cc3)cc2s1	none (no result: HCV inh, RE007 growth inh)
Cc1ccc(CN2C(=O)N/C(=C\c3cccn3-c3cccc(C(=O)O)c3)C2=O)cc1	Sm TGR block 35µM
O=C(C(Cl)Cl)N1c2ccccc2OCC1c1ccccc1 (configuration not stated)	HCV inh 13µM, FMDV antiviral inconclusive
Cc1ccc(C)c(N2CCN(CCCNC(=O)c3ccc4nc(C(C)C)oc4c3)CC2)c1	FMDV antiviral inconclusive, LASV entry inh inconclusive (no result: Marburg entry inh, HCV inh, RE007 growth inh)
O=S(=O)(c1ccccc1)c1nc(-c2ccco2)oc1SCc1ccc(F)cc1	none (no result: HCV inh, RE007 growth inh)
CCCC(=O)Nc1nc2ccc(NC(=O)c3ccc(Br)o3)cc2s1	Marburg entry inh inconclusive, HCV inh 7.9µM
Cc1ccc(C(=O)O/N=C(\N)c2ccccn2)c(Cl)c1	FMDV antiviral 10µM, RE007 growth inh 13µM (no result: Marburg entry inh, LASV entry inh)
Cc1ccc2c(c1)N(C(=O)N1CCC(C(=O)NC3CCCCCC3)CC1)CC(C)O2 (configuration not stated)	none (no result: Marburg entry inh, HCV inh, RE007 growth inh)
CCn1c2ccccc2c2cc(NC(=O)c3ccc(Br)o3)ccc21	HCV inh inconclusive, Sm TGR block 11µM
O=C(CCl)Nc1ccc(S(=O)(=O)NC2=NCCCCC2)cc1	Marburg entry inh inconclusive, HCV inh inconclusive, FMDV antiviral 32µM, LASV entry inh inconclusive (no result: Sm TGR block)
